In PubChem BioAssay AID504400 (The Scripps Research Institute Molecular Screening Center, 2011):
Unmarked numbers belong to inactive results. How the calls were made is not given here.

Test system: Phorbol Ester
Assay: CYP450 and receptor off-target profile – biochemical, Ricerca HitProfilingScreen, selectivity assay for S1P4 agonist project, late-stage follow-up (AID 504400)
Details: Ricerca radioligand binding/enzyme panel plus CYP450, at 10 µM, hits give high values

Clc1ccc(OCCOc2ccc(Br)nc2Br)c(Cl)c1
inhibition: 4%
